Most compounds without a hit are left out; they make up all but 3.6% or so of the library.
Nrf2 block = Nrf2 pathway inhibition; A549 ARE-Fluc reporter, luciferase luminescence, 18-24 h; Potency, µM (doses to about 46 µM), inactives show at the highest dose activity change, negative = inhibition, usual class: inhibitors; hit rate 2.1% among 360,000; AID 504444; note: % is set by controls: 0 for no effect and ±100 for the full control effect; nearly all actives have a fitted effect of over 60% in size
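Nrf2 activity is the BugLite luminescence, read 15 min after reagent at room temperature, following CellTiter-Fluor cytotoxicity readout (30 min, 37C). Compound titrations were applied for 18-24 h to 5000 A549 ARE_Fluc cells/well in 5% FBS OPTI-MEM.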
HepG2 tox = counter-screen for TGF-b inhibitors: cytotoxicity in HepG2 cells; Potency, µM (titrated, usually from 46.1 µM), without a hit: at the highest dose activity change, negative = cytotoxicity, usual class: cytotoxic; hit rate 0.76% among 410,000; AID 588856; HepG2 CAGA-GFP viability, ATP luminescence, 18 h
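CellTiter-Glo luminescence gave cytotoxicity after 18 hours at 37 degrees C. The cells were HepG2 CAGA-GFP in 1% FBS DMEM, stimulated with 500 pg/mL TGF-beta after compound addition. %Activity was normalised to no-cell wells (complete cell-killing) and DMSO (no toxicity), and curves were fitted and classified.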
TGFb inhibitor = inhibitors of TGF-b signaling | HepG2 CAGA-GFP TGF-b/SMAD3 reporter, GFP fluorescence, 18 h; TGF-beta stimulated, 500 pg/mL final | Potency, µM (highest dose often 46.1 µM), inactives show at the top dose activity, negative = inhibition, hits mostly inhibitors | hit rate 1.2% among 410,000; note: % is set by controls: 0 for no effect and ±100 for the full control effect; nearly all actives have a fitted effect of over 65% in size
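Smad-responsive CAGA-GFP expression was quantified in HEPG2 cells exposed to compounds and 500 pg/mL final TGF-beta for 18 h at 37 degrees C; unstimulated wells defined full inhibition.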
A549 viability = A549 cytotoxicity, counter-screen for Nrf2 inhibitors | AID 504648 | A549 ARE-Fluc cells, CellTiter-Fluor viability, 18-24 h | Potency, µM (series often up to 46 µM), for inactives: at the highest dose activity change, negative = cytotoxicity, usual class: inhibitors | hit rate 0.16% among 390,000; note: % is set by controls: 0 for no effect and ±100 for the full control effect
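A549 ARE_Fluc cells in 5% FBS OPTI-MEM were exposed to compounds in concentration-response for 18-24 h at 37 deg C. Viability was read by CellTiter-Fluor fluorescence (Ex 405/Em 525) after 30 min, before the luciferase read.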
Nrf2 ARE act = activators of Nrf2 (ARE) signaling. AREc32 ARE-luciferase reporter (MCF7-derived line), luminescence, 24 h. Potency, µM (doses to about 46.1 µM), without a hit: top-dose activation, most hits filed as activators. hit rate 0.31% among 410,000; note: % of control where 0% means no effect; nearly all actives have a fitted effect of over 65% in size
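Reporter line AREc32 (ARE-Fluc), seeded overnight in OPTI-MEM with 5% FBS; compound pin-transferred, 24 hr at 37 deg C, 5% CO2; luminescent read-out.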
An asterisk follows results filed as active; ? = inconclusive; . = no result given; [ ] = remark or other dose. Calls come from the whole dose curve; as a rule, active = well fitted curve in the direction sought with a large enough effect; inconclusive = small, poorly fitted or top-dose-only effect, or another doubt; inactive = no such curve, though single readings can be large; an effect the other way counts as inactive or inconclusive. Potency is the fitted concentration of half-maximal effect.

SMILES | Nrf2 block | HepG2 tox | TGFb inhibitor | A549 viability | Nrf2 ARE act
CN(C)CCOc1ccc2c(c1)C(=O)C(=Cc1ncc([N+](=O)[O-])n1C)C2 | . | -80% | 1.4µM* | . | -5%
O=[N+]([O-])c1ccccc1N/N=C/c1c[nH]c2ccccc12 | ? | -45% | ? | -27% | 3.5µM*
C[C@@H]1CN([C@H](C)CO)S(=O)(=O)c2ccc(Br)cc2O[C@H]1CN(C)C(=O)Nc1ccc(F)cc1 | . | -4% | 1% | . | 4%
Fc1ccc(-[n+]2nc(Nc3ccccc3)sc2-c2c3ccccc3cc3ccccc23)cc1 | ? | 11µM* | 11µM* | ? | -1%
COc1cc(SC)ccc1C(=O)N1CCN(c2ccc(O)cc2)CC1 | ? | -7% | 6% | 8% | -1%
Cc1cc2nc(C3CCN(Cc4nnnn4Cc4ccccc4)CC3)[nH]c2cc1C | ? | -28% | -16% | 1% | 0%
CCOc1ccccc1NC(=O)c1c(NC(=O)COc2ccccc2)sc2c1CCCCC2 | 3% | -15% | 0% | -1% | -1%
O=S(=O)(Nc1cccc(C(F)(F)F)c1)c1ccc(-c2cnc(C3CC3)o2)cc1 | . | 13µM* | ? | -11% | 1%
COc1c(/C=N/Nc2nc(N3CCCCC3)nc(N3CCCCC3)n2)cccc1[N+](=O)[O-] | ? | -19% | 2% | -7% | 0%
CCn1c(=N)n(CCOc2ccc(Br)cc2)c2ccccc21 | . | -99% | 8.9µM* | ? | -7%
O=C(CSc1n[nH]c(-c2ccc(S(=O)(=O)NC3CCCCC3)cc2)n1)N1CCCC1 | 16µM* | -10% | -16% | -13% | 0%
COc1ccc([N+](=O)[O-])cc1NC(=O)C(C)NNC(=O)c1cccc([N+](=O)[O-])c1 (configuration not stated) | 16µM* | -13% | 3% | -4% | 6%
Cc1ccc(S(=O)(=O)c2nnn3c2nc(Nc2ccc(C(C)C)cc2)c2sccc23)cc1C | 21µM* | 2% | -16% | 0% | -1%
O=C(Nc1ccc(S(=O)(=O)N2CCOCC2)cc1)c1ccco1 | 5% | -1% | -6% | 1% | 0%
COc1cccc(/C=N/Nc2snc(SC)c2C#N)c1O | -11% | -47% | 10µM* | -3% | 8%
O=S(=O)(Nc1ccc(Cc2ccncc2)cc1)N1CCCC1 | ? | 4% | -2% | 3% | 0%
CC(=NNC(=S)Nc1ccccc1Cl)c1ccccn1 | ? | 3% | ? | ? | 1%
COc1ccc(CCn2cnc3c([nH]c4ccccc43)c2=O)cc1 | 17% | 3% | 6% | 4% | 0%
Cc1ccc(NC(=O)C2CCN(S(=O)(=O)c3ccc(N4CCCC4=O)cc3)CC2)cc1Cl | 10µM* | -17% | ? | -5% | 0%
Cc1cc(C)c(NS(=O)(=O)c2ccc(-c3cnc(C4CC4)o3)cc2)c(C)c1 | . | -67% | 1.4µM* | -17% | 0%
CCCn1cc(S(=O)(=O)c2ccc(OC)cc2)c(=O)c2cc(F)c(N3CCCC(C)C3)cc21 (configuration not stated) | ? | -12% | -22% | -18% | 0%
O=C(/C=C/c1ccccc1F)c1ccoc1 | 1% | -29% | ? | -1% | ?
Cc1ccc(C(=O)NNc2ncnc3c2cnn3C)cc1 | 10% | -4% | 15% | -7% | -1%
CC(=O)c1sc(C(C)(C)C)cc1NC(=O)/C=C/C(=O)O | -20% | -4% | -1% | -1% | 16µM*
COc1ccccc1NS(=O)(=O)c1cc(NC(=O)Cc2n[nH]c(=O)c3ccccc23)ccc1Cl | 21µM* | -24% | -7% | -34% | 15%
SMILES | Nrf2 block | HepG2 tox | TGFb inhibitor | A549 viability | Nrf2 ARE act
CCOc1ccc(C(=O)Nc2nc3ccccc3[nH]2)cc1OCC | 10µM* | -29% | ? | -12% | 7%
O=C(N/N=C/c1ccco1)c1cc(-c2ccccc2)nc2ccccc12 | 7% | -22% | 1% | 0% | 16%
COc1ccc(-c2noc(CCCC(=O)N3CCN(c4cc(C)ccc4C)CC3)n2)cc1 | ? | -18% | ? | -6% | 4%
COc1cccc(/C=C/C2=CC(C)(C)NC(=S)N2)c1 | ? | 13µM* | -14% | 1% | 13%
FC(F)(F)c1cccc(CN2CCC(c3cc(-c4cccs4)n[nH]3)CC2)c1 | ? | 20µM* | ? | -21% | 4%
N#Cc1c(NC(=O)CSc2nc3c(c(C(F)(F)F)n2)CCc2ccccc2-3)sc2c1CCCC2 | 4% | -12% | ? | -4% | 0%
COc1ccc(-c2csc(NC(=S)NC(=O)c3ccc4ccccc4c3)n2)cc1OC | 9.2µM* | -6% | 1% | -14% | -1%
CC(=O)NC(C)(c1ccccc1)c1nc(-c2ccc(N(C)C)cc2)cs1 (configuration not stated) | . | -4% | 1% | . | 1%
COc1ccc(/C=C2/Sc3ccc(C(=O)NCCCN4CCOCC4)cc3NC2=O)cc1OC | ? | 20µM* | 14µM* | -16% | ?
Cc1ccc2c(c1)NC(c1cccnc1)=NC(c1ccc(F)cc1)=N2 | 4% | -17% | 3% | 6% | 4%
NC(=S)NN=C1CSSC1 | . | 11µM* | 10µM* | . | 10µM*
COc1cccc(NC(=O)C(C)C)c1 | -5% | -5% | ? | 0% | -1%
O=C(O)c1ccc(/C=C(\c2nc3ccccc3[nH]2)c2nc3ccccc3s2)cc1 | -23% | -2% | ? | -4% | ?
C/C(Cc1ccccc1)=N\NC(=O)CNC(=O)Cc1ccc(Cl)cc1 | 4% | 3% | -2% | -3% | 0%
Cc1ccc(C(=O)CSc2nnc(CNc3ccc(C)cc3C)n2Cc2ccco2)cc1 | 23µM* | -18% | ? | ? | 0%
COc1cccc(NS(=O)(=O)Cc2ccccc2)c1 | 9% | -19% | -1% | -3% | -1%
O=C(O)COc1ccc(NC(=O)c2ccco2)cc1 | 10% | 1% | 0% | 4% | -1%
COc1ccc(NC(=O)c2nc(S(=O)(=O)Cc3ccc(C)cc3)ncc2Cl)cc1 | ? | 8.9µM* | . | ? | 20%
CCS(=O)(=O)C1C(=O)N(C)C(S(=O)(=O)CC)C(=O)N1C (configuration not stated) | . | 7% | 1% | . | 0%
CC1CCN(C(=O)CSc2c3c(nc4ccc(Cl)cc24)CCCC3)CC1 | -3% | -29% | 16µM* | -2% | ?
O=C(NCc1ccccc1)[C@]1(C(F)(F)F)C[C@H](CCc2ccccc2)CCCO1 | -12% | 1% | ? | 3% | 0%
COc1cccc(-c2cnc3c(NC(C)=O)cc(-c4cccc(C(=O)NCCN(C)C)c4)cn23)c1 | . | 13µM* | ? | . | ?
